Source: PubChem BioAssay AID1117361 (Southern Research Institute, 2015)
About 900 (25%) of roughly 3,600 compounds were called active. How the calls were made is not given here. Only a sample is shown. A call without a number means that no potency is given here. Potency and affinity values are given separately.

Target: Protein Tat (Human immunodeficiency virus type 1 group M subtype B (isolate HXB2)) (UniProt P04608)
Experiment: HIV-1 Tat–TAR interaction blockers – biochemical, fluorescence polarization, FAM-labeled TAR RNA, counter-screen for Vif-APOBEC3G degradation inhibitor project, dose response (AID 1117361)
Conditions: Tat-TAR RNA binding; series mostly up to 100 µM

SMILES | outcome
Cc1ccc(C(=O)OC2CCS(=O)(=O)c3sccc32)cc1 (stereo not drawn) | inactive
COC(=O)c1ccc(NC(=O)CN2CCCC2)cc1 | inactive
COC(=O)Cc1ccc(NC(=S)NNC(=O)C2CC2)cc1 | inactive
CCc1nnc(NC(=O)CSc2nnc(Cc3ccccc3)o2)s1 | inactive
COC(=O)c1c(NC(=O)CSc2nnc(CNc3ccc(Cl)cc3)o2)sc(C)c1C | inactive
CCOC(=O)C1=C(Cn2cnc3ccccc32)NC(=O)NC1c1ccc(OC)cc1 (stereo not drawn) | inactive
Cc1ccc(C(=O)Oc2ccc(C(=O)COC(=O)c3cnccn3)cc2)cc1 | inactive
Cc1ccccc1N1CCN(Cc2c[nH]c3ccccc23)CC1 | inactive [at 50 µM]
CSc1ccc(/C=N/n2c(C3CCCCC3)n[nH]c2=S)cc1 | inactive
Cc1nc(C)c(C(=O)Nc2nc3c(C)cccc3s2)o1 | inactive
Clc1ccc(Sc2cc(N3CCOCC3)nc(-c3ccccc3)n2)cc1 | inactive
O=C(NC1=NCCS1)C1CC2CCC1C2 (stereo not drawn) | inactive
NC(=O)COC(=O)c1ccc(Oc2ccccc2)cc1 | inactive
CCOc1ccc2nc(NC(=O)CCn3cccc3)sc2c1 | inactive
CCOC(=O)N1CCN(C(=O)c2cc3c(s2)-c2ccccc2OC3)CC1 | inactive
COc1ccc(OC)c(S(=O)(=O)N2CCN(C)CC2)c1 | inactive
O=C1N(c2ccccc2)C2CS(=O)(=O)CC2N1c1ccc(Cl)c(Cl)c1 (stereo not drawn) | inactive
COc1cccc(OC)c1C(=O)n1nc(C)cc1C | inactive
Cc1cc(S(=O)(=O)n2ccnc2)c(Cl)cc1Cl | inactive
O=C(Cc1ccccn1)c1ccncc1 | inactive
Cc1ccc(N=Nc2ccc(O)c(/C=N\NC(=O)c3ccc(N)cc3)c2)cc1C | inactive
O=C(N/N=C/c1cccnc1)c1cc(O)c(O)c(O)c1 | inactive
CCC(Sc1nc(N)c(NC(=O)c2ccc(OC)c(OC)c2)c(=O)[nH]1)C(=O)OC (stereo not drawn) | inactive

SMILES | outcome
S=C(Nc1ccc(Oc2ccccc2)cc1)NC1CCCCC1 | inactive
CCCCCCc1nc2c(=O)[nH]c3ccccc3c2o1 | inactive
CCOC(=O)COn1c(=O)c(-c2ccc(Cl)cc2)[n+]([O-])c2ccccc21 | inactive
COc1ccccc1OCC(=O)NCC1CCCN(Cc2cnn(C(C)C)c2)C1 (stereo not drawn) | inactive
CCC(C)c1c(O)nc(SCC(=O)N2CCOCC2)[nH]c1=O (stereo not drawn) | inactive
CC1(C)CCC(=O)c2ccccc21 | inactive
O=C(Oc1ccccc1)c1cccc2cccnc12 | inactive
O=C(O)CCC(=O)N(Cc1cccs1)Cc1cccs1 | inactive
CC(C)Cn1c(CCC(=O)O)ccc1-c1cccs1 | inactive
CCc1ccc(-c2nc(SCC(=O)NC3CCS(=O)(=O)C3)n[nH]2)cc1 (stereo not drawn) | inactive
O=C(CNC(=O)Cn1cnc2sc3c(c2c1=O)CCCC3)NCc1ccccn1 | inactive
Cc1cc(NC(=O)c2cncc(Br)c2)no1 | inactive
O=C1c2ccccc2C(=O)N1OCCOCCOCCBr | inactive
O=C1CCC(CCC(=O)N2CCCC(C(=O)c3ccc4c5c(cccc35)CC4)C2)=NN1 (stereo not drawn) | inactive
Cc1ccc(OCc2ccc(C(=O)NN)o2)cc1C | inactive
CN(C)C(=O)c1ccc(COc2ccccc2Br)o1 | inactive
CCOC(=O)c1cc2c(c(CCO)n1)[C@H](CCO)N(S(=O)(=O)C(C)(C)C)C2 | inactive
COc1ccc(OC)c(NC(=O)CSc2nnc(CCCO)n2-c2ccccc2)c1 | inactive
O=C(CSc1nnc(-c2cccnc2)n1C1CCCCC1)NC1CCCCC1 | inactive
Cc1cccc(-n2c(N)cc(=O)nc2SCC(=O)NC2CCCCC2)c1 | inactive
COc1ccc(-n2c(Cc3cccn3C)nnc2SCC(=O)Nc2ccccc2)cc1 | inactive
O=C(Cc1cc(=O)[nH]c(=O)[nH]1)NCC1CCCO1 (stereo not drawn) | inactive
Cc1ccc(-n2c(SCC(=O)NCC3CCCO3)nc3c(c2=O)SCC3)cc1 (stereo not drawn) | inactive

SMILES | outcome
N#Cc1ccccc1S(=O)(=O)N1CCN(C(=O)CN2CCCC2c2cccs2)CC1 (stereo not drawn) | inactive
COc1ccc(C(C)NC(=O)C2C(=O)NC3(C)CC2c2ccccc2O3)cc1 (stereo not drawn) | inactive
O=C(O/N=C\c1ccc(N2CCCCC2)c([N+](=O)[O-])c1)c1c(F)cccc1F | inactive
Nc1nc2n(n1)C(c1c(F)cccc1Cl)CC(c1ccc(F)cc1)N2 (stereo not drawn) | inactive
CCOC(=O)Cn1c(=O)c2c(nc3n2CCN3Cc2ccccc2)n(C)c1=O | inactive
O=C(Nc1ccccc1)c1ccc(S(=O)(=O)N(CCO)CCO)cc1 | inactive
COc1ccccc1NC(=O)C12CC3CC(C1)CC(c1ccc(C)cc1)(C3)C2 | inactive
COc1ccc(N=c2scc(-c3ccc(OC)cc3)n2CCO)cc1 | inactive
O=C(c1ccccc1Br)N1CCN(c2ccccc2)CC1 | inactive
COc1cc(OC)cc(C(=O)NNC(=O)c2ccccc2Br)c1 | inactive
CC1=CC(C)(C)n2c(O)c(N=NC(N)=S)c3c(C)c(C)cc1c32 | inactive
COc1ccccc1Oc1coc2cc(OC(=O)N3CCOCC3)ccc2c1=O | inactive
O=C(O)c1ccc(Sc2nnnn2-c2ccccc2)c([N+](=O)[O-])c1 | inactive
CCCCN(C)C(=O)c1cn(CC)c2ccc(S(=O)(=O)N(C)C)cc2c1=O | inactive
O=C(CCCc1c[nH]c2ccccc12)N1CCOCC1 | inactive
O=C(O)c1ccc(NS(=O)(=O)c2cccc(C(=O)Nc3ccc([N+](=O)[O-])cc3)c2)cc1 | inactive
COc1ccccc1C(=O)Nc1ccc(S(=O)(=O)Nc2cc(C)nc(C)n2)cc1 | inactive
CCn1c(C(=O)N2CCCC(C(=O)NCCc3ccc(C)cc3)C2)cc2sccc21 (stereo not drawn) | inactive
CC1(C)Oc2ccc(C(=O)NC3CCCC3)cc2N(CC(=O)NC2CCCC2)C1=O | inactive
O=C(NC1CCCC1)c1ccc(CNc2c(N3CCOCC3)c(=O)c2=O)cc1 | inactive
CCCCOCCCNC(=O)c1ccc(OCC)cc1 | inactive
CCCNC(=O)c1cccc(Cn2nc(C)c(Br)c2C)c1 | inactive
CCC(Nc1nc(-c2ccccc2)nc2ccccc12)C(=O)O (stereo not drawn) | inactive

SMILES | outcome
Clc1ccc(Sc2oc(/C=N/n3cnnc3)cc2Br)cc1 | inactive
O=C1C(Cl)=C(Nc2ccc3cn[nH]c3c2)C(=O)c2ccccc21 | inactive
C/C(=N\NC(=O)C(C)Oc1ccc([N+](=O)[O-])cc1)c1ccccn1 (stereo not drawn) | inactive
COC(=O)C1=C(C)N(C)C(C)=C(C(=O)OC)C1c1ccc(F)c(Br)c1 | inactive
COc1cc(OC)cc(C(=O)NC2CCN(C(=O)N3c4ccccc4Sc4ccccc43)CC2)c1 | inactive
Nc1c(-c2ccccc2Cl)cnn1-c1cccc([N+](=O)[O-])c1 | inactive
COc1ccc(-c2[nH]c(-c3ccc(C)cc3)nc2SCC(=O)NCc2ccco2)cc1OC | inactive
COC(=O)Nc1sc2c(c1C(=O)NCc1ccco1)CCCC2 | inactive
O=C1CC(SC(=Nc2ccccc2)Nc2ccccc2)C(=O)N1c1ccc(Cl)cc1 (stereo not drawn) | inactive
O=C(NCc1ccc(F)cc1)C1CCCN(C(=O)Nc2ccccc2)C1 (stereo not drawn) | inactive
CCOC(=O)CC1COc2ccccc2N1C(=O)c1ccc(C)cc1 (stereo not drawn) | inactive
CS(=O)(=O)NCc1nnc(SCc2ccccc2C(F)(F)F)o1 | inactive
CSc1oc(-c2ccccc2)nc1S(=O)(=O)c1ccc(C)cc1 | inactive
Cc1ccc2c(c1)c1ccc3c(c1n2C)C(=O)C=CC3=O | inactive
COc1ccc2c(c1)c1ccc3c(c1n2C)C(=O)C=CC3=O | inactive
COc1cc2c(cc1NC(=O)COC(=O)Cn1cnc3ccccc31)oc1ccccc12 | inactive
CCOC(=O)CSc1nnc(-c2cccnc2)n1Cc1ccccc1 | inactive
CCOC(=O)C(CC(=O)O)=C(c1ccccc1)c1ccccc1 | inactive
CCc1cccc(NC(=O)CN(C)S(=O)(=O)c2cccc3nsnc23)c1 | inactive
O=C(OCc1c(Cl)cccc1Cl)c1cccnc1Cl | inactive
Cc1ccc(-c2csc(NC(=O)C3CC=CCC3C(=O)O)c2C(=O)OC(C)C)cc1 (stereo not drawn) | inactive
O=C(C1CCCO1)N1CCC(c2nc3ccccc3[nH]2)CC1 (stereo not drawn) | inactive
O=C(C1CCN(S(=O)(=O)N2CCC3(CC2)OCCO3)CC1)N1CCOCC1 | inactive

SMILES | outcome
O=C(NCC1CC1)c1ccc2c3n(nc2c1)-c1ccccc1CO3 | inactive
O=C(NNC(=O)c1ccccc1O)c1cc2ccccc2o1 | inactive
COc1ccc(C(=O)NCc2cn3cccc(C)c3n2)cc1OC | inactive
COc1ccc(Cl)c(NCCC(=O)O)c1 | inactive
O=C(NCc1cccnc1)c1cc(S(=O)(=O)N2CCCCC2)ccc1Cl | inactive
NS(=O)(=O)c1ccc(NC(=O)COC(=O)c2cc(Cl)ccc2[N+](=O)[O-])cc1 | inactive
CC(=O)Nc1ccc(/C=N/Nc2ccc(C(=O)c3c(C)cc4ccccn34)cc2[N+](=O)[O-])cc1 | inactive
Clc1ccc(/C(Cc2nc3ccccc3[nH]2)=N\Nc2ccccc2)cc1 | inactive
Cc1c(Cl)cccc1NC(=O)CC(Cc1ccccc1)C(=O)O (stereo not drawn) | inactive
COC(=O)c1cc2c(ccn2-c2ccc(F)cc2)n1CC(C)C | inactive
CC1CCN(c2nc3ccc(C(=O)N4CCN(Cc5ccccc5)CC4)cc3s2)CC1 | inactive
CCOC(=O)CSc1nnc(CNC(=O)c2cccs2)n1-c1ccccc1 | inactive
O=C(COC(=O)c1ccc(O)cc1O)NNC(=O)c1cccs1 | inactive
COc1cccc(OC)c1OCCOCCn1cnc2ccccc2c1=O | inactive
COCC(=O)NCc1nc2ccccc2[nH]1 | inactive [at 50 µM]
COc1cccc(/C=N/NC(N)=S)c1OCc1ccccc1Cl | inactive
CCn1c(CNc2ccc(Cl)cc2)nnc1SCc1ccccc1 | inactive
CCOc1cc(Cl)c(S(=O)(=O)NCc2ccccn2)cc1Cl | inactive
CCOC(=O)CSc1nnc(CNc2ccc(Cl)cc2)n1-c1ccccc1 | inactive
Clc1ccc(CNc2ccc(CNc3ncn[nH]3)cc2)c(Cl)c1 | inactive
CCCNC(=O)COC(=O)c1ccccc1OCc1ccc(Cl)cc1 | inactive
